This passage reports growth results from PubChem BioAssay (NCI).

The structures appear in SMILES notation. This is part of a sample that, as a whole, favours compounds with a hit. Of some 83,000 tested, about 20% had one in any assay.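 The endpoint reported here, percent growth, reads 100 for growth as untreated, 0 for no net growth and -100 for all cells dead.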 Values without a mark were called inactive. Active and inactive are the calls of the source. The calls were made as follows: active = growth percent below 10; inactive = the rest.

This assay deals with SK-MEL-5 melanoma. Briefly: NCI-60 one-dose screen, 48 h (100 = growth as untreated, 0 = no growth, -100 = all killed). To be noted: 10 µM unless noted.
Take `Cc1ccc(NC(=O)N[C@@H](Cc2cc(F)cc(F)c2)C(=O)NC2C(=O)N3CCC[C@H]3C(=O)N3CCCC[C@H]3C(=O)N[C@@H](C)C(=O)N3C[C@H](C)C[C@H]3C(=O)O[C@H]2C)c(F)c1` (some centres undefined): the growth was 2.32% (active).
Consider `COc1ccc(/C=C/C(=O)c2nnn(-c3ccc(C(=O)O)cc3)c2C)cc1OC`, for which the growth is 103%.
With `O=C(Nc1cc(F)cc2cccnc12)c1cnc(N2CCOCC2)cn1` the figure was 83.5%; with `Oc1ccccc1-c1nnc(SCc2ccc(O)c3ncccc23)o1`, -4.08% (active); with `COc1cc(/C=C2\SC(=O)NC2=O)ccc1OCC(=O)Nc1ccc(C(=O)/C=C/c2cc3ccccc3nc2Cl)cc1`, 32.7%.
In the case of `Nc1nc(-c2cccc([N+](=O)[O-])c2)c(N=Nc2ccccc2Cl)s1`, the growth is 80.8%.
Regarding `Oc1ccc(-c2nnc(SCc3ccc(O)c4ncccc34)o2)cc1`, the growth was -17.1% (active).
As for `C[C@H]1[C@H](C)CC[C@]2(COC(=O)c3cccnc3)CC[C@]3(C)C(=CC[C@@H]4[C@@]5(C)CCCNC(C)(C)[C@@H]5CC[C@]43C)[C@H]12`, the figure is 56.4%; as for `O=c1[nH]c2cc(Cl)ccc2n1C1CCN(c2ccc3nnc(Cl)n3n2)CC1`, 91.6%; as for `COc1ccc(N2CCN(C(=O)CSc3ccc(-c4nc5cc(C)c(C)cc5[nH]4)cn3)CC2)cc1`, 3.13% (active).
Turning to `Cc1cc(F)cc(NS(=O)(=O)c2ccc(-c3cnc(C4CC4)o3)cc2)c1`, the growth was 21.5%.
With `Oc1ccc(CSc2nnc(-c3ccncc3)o2)c2cccnc12`, the growth was -51.3% (active).
With `O=C(COc1ccc(/C=C2\SC(=O)NC2=O)cc1)Nc1ccc(C(=O)/C=C/c2cc3ccccc3nc2Cl)cc1` the figure was 33.5%.
With `O=C(Nc1cccc(Cl)c1)Nc1nc2ccc([N+](=O)[O-])cc2s1` the figure was -75.3% (active); with `Cn1cc(-c2nn3cc(-c4cccnc4)nc3s2)c2cc(F)ccc21`, 94.3%.
On to `COc1ccc(CCN2C(=O)/C(=C/c3nc(CO)cs3)SC2=S)cc1`, for which the growth was 98.1%.
As for `C/C(=N\NC(=S)Nc1ccc(Br)cc1)c1cc2ccccc2oc1=O`, the growth is -24.7% (active).
As for `O=C1[C@H]2Cc3c([nH]c4ccccc34)[C@@H](c3ccc(Cl)cc3)N2C(=O)CN1C1CCN(Cc2c(Cl)cccc2Cl)CC1`, the figure is 90.1%.
On to `O=C1[C@H]2Cc3c([nH]c4ccccc34)[C@@H](c3c(Cl)cccc3Cl)N2C(=O)CN1C1CCN(Cc2ccccc2)CC1`, for which the growth is 84.6%.
With `Oc1ccccc1-c1nnc(SCc2ccc(O)c3ncccc23)n1-c1ccccc1` the figure was -60.3% (active).
As for `CC1=C2C(=C[C@@](C)(COS(N)(=O)=O)[C@@H]2O)C(=O)[C@](C)(O)C12CC2`, the figure is 89.5%; as for `CC1(COc2ccc3ncc(C#Cc4cncc(C(=O)Nc5cc(C(C)(C)C)on5)c4)n3n2)COC1`, 7.95% (active).
As for `NC(=S)N/N=C(/C=C/c1cn(-c2ccccc2)nc1-c1ccc(Cl)cc1)c1cc2ccccc2oc1=O`, the figure is 30.4%; as for `O=C(/C=C1\C=CN(CCCCO)c2ccccc21)n1ccc2ccccc21`, 98.1%.
As for `Cc1cc(NS(=O)(=O)c2ccc(-c3cnc(C4CC4)o3)cc2)ccc1I`, the growth was 31.5%.
With `Oc1ccc(CSc2nnc(-c3ccccc3)o2)c2cccnc12` the figure was 6.95% (active); with `CS(=O)(=O)c1ccc2c(c1)c1c(n2S(=O)(=O)c2ccc(Cl)cc2)CCCC1`, 26.7%; with `CN(C)C(=O)c1ccccc1-n1cnc2ccccc2c1=O`, 101%.
As for `C=C(C)C(=O)O[C@H]1C[C@@]2(C)OC(=CC2=O)[C@H](C)[C@H](O)[C@H]2OC(=O)C(=C)[C@@H]21`, the figure is 88.2%; as for `O=C(Nc1cc(Cl)cc(Cl)c1)Nc1nc2ccc([N+](=O)[O-])cc2s1`, -76.5% (active); as for `C#C[C@]1(O)CC[C@H]2[C@@H]3CC=C4c5sc(Nc6ccc(OC)nc6)nc5CC[C@]4(C)[C@H]3CC[C@@]21C`, 52.1%.
As for `CCOc1ccc2nc(NC(=O)Nc3ccccc3C)sc2c1`, the figure is 59.6%.
`CN(c1ccc(Br)cc1)S(=O)(=O)c1ccc(-c2cnc(C3CC3)o2)cc1`: the growth is 30%.
On to `CCNC(=NCCCN(C)C)N/C(N)=N/c1nc2ccccc2s1`, for which the growth is 93.4%.
With `Cc1cc(Cl)cc(NS(=O)(=O)c2ccc(-c3cnc(C4CC4)o3)cc2)c1` the figure was 32.5%; with `N/C(=N\c1nc2ccc([N+](=O)[O-])cc2s1)C(Cl)(Cl)Cl`, 83.8%.
On to `CS(=O)c1nccc(-c2c(-c3ccc(F)c(OCCc4ccc(F)cc4)c3)nc3sccn23)n1` (centres undefined), for which the growth was 99.1%.
With `CN(c1ccc(F)cc1)S(=O)(=O)c1ccc(-c2cnc(C3CC3)o2)cc1` the figure was 26.8%.
`Cc1cn(-c2cc(NC(=O)c3cncc(C#Cc4cnc5ccc(OCCCS(C)(=O)=O)nn45)c3)cc(C(F)(F)F)c2)cn1`: the growth is 2.76% (active).
